Experimental findings from PubChem BioAssay (EPA / NIEHS) are described below.

The source made the active and inactive calls. How the source made its calls: active means hit-call score of the fitted dose curve at least 0.9, where 1 is the maximum; inactive means score below 0.9.

The term AC50 denotes the concentration giving half of the maximal activity seen.

Paired box protein Pax-6 (Homo sapiens), sequence (P26367 whole entry, looked up): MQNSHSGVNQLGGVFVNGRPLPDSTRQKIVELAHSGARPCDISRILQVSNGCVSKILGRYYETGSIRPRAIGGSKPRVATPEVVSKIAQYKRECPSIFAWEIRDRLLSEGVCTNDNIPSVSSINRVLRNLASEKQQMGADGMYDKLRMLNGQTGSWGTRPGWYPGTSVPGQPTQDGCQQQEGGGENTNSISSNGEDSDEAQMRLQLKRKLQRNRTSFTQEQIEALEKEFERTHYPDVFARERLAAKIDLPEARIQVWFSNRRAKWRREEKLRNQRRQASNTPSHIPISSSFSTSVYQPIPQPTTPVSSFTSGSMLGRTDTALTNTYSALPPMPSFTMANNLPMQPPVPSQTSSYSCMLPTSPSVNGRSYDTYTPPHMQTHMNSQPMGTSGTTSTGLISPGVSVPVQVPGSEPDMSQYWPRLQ

This experiment has as its target Paired box protein Pax-6 (Homo sapiens) (UniProt P26367). Nature of the experiment: ATG_Pax6_CIS: Attagene CIS-FACTORIAL HepG2 Assay for human Paired Box 6 (PAX6) (AID 2282956). As to conditions: HepG2 CIS-FACTORIAL PAX6 reporter transcription, RNA readout; actives raise or lower the signal. The procedure:
ATG_CIS is a cell-based, multiplexed-readout assay that uses HepG2, a human liver cell line, with measurements taken at 24 hours after chemical dosing in a 24-well plate.ATG_Pax6_CIS is one of 52 assay component(s) measured or calculated from the ATG_CIS assay. It is designed to make measurements of mRNA induction, a form of inducible reporter, as detected with fluorescence intensity signals by Reverse transcription polymerase chain reaction (RT-PCR) and Capillary electrophoresis technology.Data from the assay component ATG_Pax6_CIS was analyzed into 1 assay endpoint. This assay endpoint, ATG_Pax6_CIS, was analyzed with bidirectional fitting relative to DMSO as the negative control and baseline of activity. Using a type of inducible reporter, measures of mRNA for gain or loss-of-signal activity can be used to understand the reporter gene at the transcription factor-level as they relate to the gene PAX6. Furthermore, this assay endpoint can be referred to as a primary readout, because this assay has produced multiple assay endpoints where this one serves a reporter gene function. To generalize the intended target to other relatable targets, this assay endpoint is annotated to the dna binding intended target family, where the subfamily is paired box protein.
Human liver HepG2 cells are transiently transfected with multiple reporter transcription units (MRTUs) in 6-well plates using FuGene 6 reagent (Roche; 3 ml FuGene/1 mg DNA). The MRTU constructs are regulated by a cis-regulating element (promoter). […] A major difference between the CIS and TRANS system is that in CIS activities of endogenous TFs are measured, whereas the TRANS assay evaluates changes in activities of exogenous, chimeric NR-Gal4 proteins. […] At the end of 24 hour incubation, total RNA was isolated using TriZol reagent (Invitrogen). The isolated RNA is then reverse-transcribed using oligo(dT) primer and Mo-MLV reverse transcriptase (Invitrogen) with DNAse I (Ambion) treatment for 30 min. The one-tenth of the produced cDNA was amplified by PCR using Taq DNA polymerase (Invitrogen) and two reporter sequence-specific primers. The PCR products were fluorescently labeled by primer extension with 6-arboxyfluorescein (6-FAM) 5'-labeled reporter sequence-specific primer (2 min at 95 C, 20 s at 68 C and 10 min at 72 C) and these products were digested with 5U of HpaI (New England Biolabs) for 2h at 37 C. The fragments were purified using Qiaquick PCR columns (Qiagen), analyzed on an ABI 3130xL genetic analyzer (Applied Biosystems) with peak positions identified by using a set of X-rhodamine (ROX)-labeled MapMarker1000 molecular weight standards (BioVentures). The raw capillary electrophoresis data was processed using Attagraph software (Attagene).
Regarding `CCCCCCCCCCCCC`, the compound was classed as inactive.

With `CC1OC(=O)C(C)OC1=O` (stereo not given), the call was inactive.

Turning to `[Cl][Sc]([Cl])[Cl]`, the result was inactive.

Regarding `O=C(Nc1ccccc1)c1cc(Cl)ccc1O`, the compound was classed as inactive.

Consider `CC1(C)[C@@H]2CC[C@@]1(C)C(=O)C2`, for which the compound was called inactive.

With `C=C[Si](OCCOC)(OCCOC)OCCOC`, the compound was called inactive.

For the compound `Fc1ccc(Br)cc1`, the call was inactive.

For `CCCCCCO`, the result was inactive.

Turning to `CC(C)=CCCC(C)=CC#N`, the result was inactive.

For the compound `CO[Si](CCCS)(OC)OC`, the result was inactive.

Regarding `CC(=O)/C=C/C1C(C)=CCCC1(C)C` (stereo not given), the compound was classed as inactive.

As to `CC(C)[N+](C)(CCOC(=O)C1c2ccccc2Oc2ccccc21)C(C)C`, the call was inactive.

On to `Cc1ccc(S(=O)(=O)N=C=O)cc1`, for which the outcome was inactive.

Regarding `COc1ccc(C(=O)c2ccccc2)c(O)c1`, the AC50 is 149 µM (active).

Turning to `CC(C)C(=O)OCCOc1ccccc1`, the result was inactive.

In the case of `CC(C)(O)Cc1ccccc1`, the outcome was inactive.

As for `CC1CCC(=O)C1=O` (stereo not given), the result was inactive.

On to `CCCCC1CCC(=O)O1` (stereo not given), for which the compound was classed as inactive.

On to `C=C(C)C(=O)OCC(O)COc1ccc(C(C)(C)c2ccc(OCC(O)COC(=O)C(=C)C)cc2)cc1` (stereo not given), for which the AC50 was 42.2 µM (active).

On to `CC(C)(C)NC(=O)[C@H]1CC[C@H]2[C@@H]3CC[C@H]4NC(=O)C=C[C@]4(C)[C@H]3CC[C@]12C`, for which the call was inactive.

As to `CC(C=O)c1ccccc1` (stereo not given), the compound was classed as inactive.

Turning to `Nc1ccc(Cl)c(N)c1`, the call was inactive.

With `CCN(CC)c1cccc(C)c1`, the result was inactive.

On to `CCCCCCCC(=O)OCC(COC(=O)CCCCCCC)OC(=O)CCCCCCC`, for which the outcome was inactive.

Turning to `CC1CCC(C(C)(C)S)C(=O)C1` (stereo not given), the outcome was inactive.

Turning to `C=C(C)C1CC=C(C)C(OC(C)=O)C1` (stereo not given), the result was inactive.

On to `CCCCCCCCCCCC(=O)OCC`, for which the outcome was inactive.

In the case of `CCCCC/C=C\C/C=C\CCCCCCCC(=O)O`, the AC50 was 133 µM (active).

With `CC(Cl)COP(=O)(OCC(C)Cl)OCC(C)Cl` (stereo not given), the outcome was inactive.

With `COC(Cc1ccccc1)OC`, the compound was classed as inactive.

For `O=c1c(O)c(-c2ccc(O)cc2O)oc2cc(O)cc(O)c12`, the call was inactive.

For `Oc1ccc(/C=C/c2cc(O)cc(O)c2)cc1`, the compound was called inactive.

As to `CC(=O)OCCc1ccccc1`, the result was inactive.

For the compound `C=C[C@@]1(C)CC(=O)[C@]2(O)[C@@]3(C)[C@@H](O)CCC(C)(C)[C@@H]3[C@H](O)[C@H](OC(C)=O)[C@@]2(C)O1`, the call was inactive.

On to `C=CCNCC=C`, for which the call was inactive.

As for `CC(=O)OCC=C(C)C`, the result was inactive.

In the case of `CC(=O)C(C)C`, the call was inactive.

As for `CCN1CCCC1=O`, the result was inactive.

Take `c1ccc(Nc2cccc3ccccc23)cc1`: the AC50 is 33.4 µM (active).

For `CCNc1nc(NC(C)(C)C)nc(OC)n1`, the compound was classed as inactive.
